In the library only some 1.7% were active in any assay of this set; here they are far more common.
TRPML1 ag: agonists of human TRPML1 channel; TRPML1-expressing cells, Ca2+ dye fluorescence, FDSS; activation, % (test concentration not listed); actives 0.12% (n = 410,000); Q9GZU1; AID 624414; in the data active = activation above about 50%; inconclusive = mostly about 30% to 49%
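Agonist activity was taken from a 110 s kinetic Ca2+ dye read on the FDSS after pinning compounds onto TRPML1-DL cells. The cells were seeded at 1,500/well with Tet inducer, incubated about 16 h, then dye-loaded at room temperature.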
KCNH2 3.1 inh: blocks the human KCNH2 3.1 channel isoform; U2OS KCNH2 3.1, thallium flux FluxOr; stronger effect = lower value; activity change, % (tested at about 1.8 µM); actives 0.95% (n = 340,000);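 active = maximum activity change below -70%; inconclusive = maximum activity change from -70% to -50%; inactive = maximum activity change above -50%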;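 note: thallium influx rate constant from kinetic fluorescence after stimulation buffer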
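We transduce U2OS cells with the mutant 3.1 virus, culture them overnight, load FluxOr with Red40 quencher for 45 min, then add stimulation buffer and read kinetically for 2 min to derive a normalized rate constant.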
TRHR agonist: activates the human TRH receptor. actives 0.18% (n = 360,000). activation, % at 2 µM. TRHR cells, calcium flux fluo-8, FDSS agonist mode. P34981. AID 493084; in the data active = activation above about 30%
Target sequence (P34981 whole entry, looked up): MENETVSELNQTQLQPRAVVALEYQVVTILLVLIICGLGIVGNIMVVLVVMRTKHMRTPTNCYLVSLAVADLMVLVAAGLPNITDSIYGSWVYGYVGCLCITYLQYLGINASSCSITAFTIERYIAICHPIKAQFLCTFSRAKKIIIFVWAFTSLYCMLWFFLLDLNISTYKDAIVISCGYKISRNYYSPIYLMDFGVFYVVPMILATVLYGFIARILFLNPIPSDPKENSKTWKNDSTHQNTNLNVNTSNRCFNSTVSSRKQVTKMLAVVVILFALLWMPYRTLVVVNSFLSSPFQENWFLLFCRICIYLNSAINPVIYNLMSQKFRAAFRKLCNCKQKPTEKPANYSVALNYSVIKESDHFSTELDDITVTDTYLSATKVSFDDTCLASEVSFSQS
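Steps: seed TRHR cells overnight; add fluo-8 no-wash Ca dye, RT 30 min–1.5 h; record 10 s baseline; pin-transfer compounds; monitor fluorescence 1 cycle/s for the agonist window. Calcium increases flag candidate agonists.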
hERG WT inh: KCNH2 (human, wildtype) channel inhibition | U2OS, BacMam KCNH2, thallium flux FluxOr; stronger effect = lower value | activity change, % at 1.84 µM | actives 0.37% (n = 340,000) | AID 720551;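 active = maximum activity change below -70%; inconclusive = maximum activity change between -70% and -50%; inactive = maximum activity change above -50%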
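U2OS cells transduced with wild-type KCNH2 virus are loaded with FluxOr dye for 45 min, and thallium flux is measured in kinetic reads before and after stimulation buffer. Rate constants are normalized to DMSO controls.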
TRHR PAM: TRH receptor (human) allosteric enhancement. P34981. TRHR cells, fluo-8 calcium fluorescence, EC20 TRH enhancement. enhancement, % at 2 µM. actives 0.66% (n = 360,000). AID 493056; in the data active = enhancement above about 30%
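Enhancer read-out: after compound pinning and an initial kinetic agonist-mode read, an EC20 of TRH (10 nM final) was injected and fluo-8 calcium signal (Ex 480/Em 530) followed at 1 s/cycle for 100 cycles in TRHR-expressing cells.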
TRPML1 blocker: human mucolipin-1 channel inhibition; Q9GZU1; TRPML1-inducible cells, Ca2+ dye fluorescence, FDSS; stronger effect = lower value; inhibition of EC80 agonist-evoked calcium signal; activity change, negative = inhibition, % (test concentration not listed); actives 0.02% (n = 390,000); in the data active = activity change below about -50%; inconclusive = between about -30% and that limit;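 note: stimulus is agonist 54-4 at its EC80 concentration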
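Calcium fluorescence in TRPML1-DL cells induced overnight with Tet: a 110 s read after compound pin addition, then a 110 s antagonist read after challenge with 54-4 at 4 uM final (EC80).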
Large screens that a line does not name were inactive.

O=C(Nc1ccc(-c2nc3ncccc3o2)cc1)c1ccco1	KCNH2 3.1 inh -81
CCOC(=O)C1(CCc2ccccc2)CCN(Cc2ccccn2)CC1	KCNH2 3.1 inh -74
Cc1cccc(NS(=O)(=O)c2cc(C(=O)NCCC3=CCCCC3)ccc2Cl)c1	TRHR PAM 35
O=C1CCC2(CCCCC2)N1	none (no result: TRHR agonist, TRHR PAM)
CC(C)CN(C(=O)c1cccc([N+](=O)[O-])c1)c1c(N)n(CC(C)C)c(=O)[nH]c1=O	TRHR PAM 33
CCCC(C)C(=O)Nc1ncc(S(=O)(=O)c2ccc([N+](=O)[O-])cc2)s1 (centres undefined)	KCNH2 3.1 inh -106, hERG WT inh -102
Cc1cc2nc(/C(C#N)=C\c3ccc(-c4ccccc4C(=O)O)o3)[nH]c2cc1C	TRHR agonist 39
COc1c(C)cc(NS(=O)(=O)c2ccc3c(c2)OCCO3)cc1C	none (no result: KCNH2 3.1 inh, hERG WT inh)
O=C(CSc1nnc(Cc2ccccc2)n1-c1ccccc1)NNC(=O)Cc1ccccc1	TRHR PAM 31
Cc1ccccc1C(=O)NNC(=S)NC(=O)c1ccccc1	TRPML1 ag inconclusive, TRHR agonist 59
CCc1ccccc1NC(=O)Cn1nc(C(F)(F)F)cc1C1CC1	KCNH2 3.1 inh -78
O=C1/C(=C\c2c(NCCOCCO)nc3ccccn3c2=O)SC(=S)N1Cc1ccco1	TRHR agonist 33
COc1ccc(S(=O)(=O)Nc2cc3c(C(C)=O)c(C)oc3c3ccccc23)cc1	TRPML1 ag 62
Cc1ccc(NC(=O)Cn2cc(S(=O)(=O)N3CCCC3)c(S(=O)(=O)N3CCCC3)c2)cc1F	TRHR PAM 32 (no result: KCNH2 3.1 inh, hERG WT inh)
O=C(CN1CCN(S(=O)(=O)c2ccc(Br)s2)CC1)NC1CCCCC1	none (no result: TRHR agonist, TRHR PAM)
O=C(CNS(=O)(=O)c1ccc(Cl)c(C(F)(F)F)c1)NC1CCCCC1	none
O=C(NCc1ccco1)c1ccc2snnc2c1	TRHR PAM 32
O=C1C[C@H](c2ccc3ccccc3c2)N1S(=O)(=O)c1ccccc1[N+](=O)[O-]	none (no result: KCNH2 3.1 inh, TRHR agonist, hERG WT inh, TRHR PAM)
N#CN1CCC(N[S+](=O)([O-])c2cccc(F)c2)CC1	none (no result: TRPML1 ag, KCNH2 3.1 inh, hERG WT inh, TRPML1 blocker)
Cc1csc(=O)n1CC(=O)OCC(=O)Nc1ccc(F)c(F)c1	TRHR PAM 32.6
CCC(=O)Nc1nonc1-c1nc2ccccc2n1Cc1cccc2ccccc12	KCNH2 3.1 inh -85
COc1ccc(C2CC(c3cccs3)=NN2c2ccc(C=O)cc2)cc1 (centres undefined)	TRPML1 ag inconclusive, TRHR agonist 40.4
COc1ccc(C(=O)C2CCN(C(=O)c3ccc(OC)cc3)CC2)cc1	KCNH2 3.1 inh -84
NS(=O)(=O)c1ccc(CCNC(=O)C(=O)c2cn(CC(=O)N3CCOCC3)c3ccccc23)cc1	TRHR PAM 34.4
OC(CN1CCCC1)c1ccccc1 (centres undefined)	none (no result: KCNH2 3.1 inh, TRHR agonist, hERG WT inh, TRHR PAM, TRPML1 blocker)
O=C(COc1ccc([N+](=O)[O-])cc1)Nc1ccncc1	none
CCN(CC)c1ccc2cc(-c3nc(-c4ccccc4)no3)c(=O)oc2c1	TRHR agonist 55 (no result: KCNH2 3.1 inh, hERG WT inh)
CC1CN(S(=O)(=O)c2ccc(C(=O)N(CCCN(C)C)c3nc4c(Cl)cccc4s3)cc2)CC(C)O1 (centres undefined)	none
O=C(CN1C(=O)COc2ccc(S(=O)(=O)N3CCCCCC3)cc21)N1CCN(c2ccccc2F)CC1	none (no result: KCNH2 3.1 inh, hERG WT inh)
CCOc1ccc(C(=O)C(C)OC(=O)Cn2[nH]c(=O)c3ccccc3c2=O)cc1 (centres undefined)	KCNH2 3.1 inh -73
Cc1ccc(SC[C@H](Cc2ccccc2)N2CCN(CCc3ccccc3)CCC2=O)cc1	KCNH2 3.1 inh -106, hERG WT inh -101
COc1ccc(C(C)=O)cc1COc1ccccc1[N+](=O)[O-]	none
O=C(COC(=O)c1cc([N+](=O)[O-])ccc1N1CCOCC1)Nc1ccc(Cl)cn1	none
Cc1cc2c(s1)c1cnn(Cc3ccc(C(F)(F)F)cc3F)c(=O)c1n2C	none (no result: TRPML1 ag, KCNH2 3.1 inh, hERG WT inh, TRPML1 blocker)
CCOc1ccc(S(=O)(=O)N2CN(c3cccc(C(C)=O)c3)c3nc4ccccc4nc32)cc1	TRPML1 ag 64 (no result: TRHR agonist, TRHR PAM)
Cc1ccc(N2CCN(C(=O)c3cnn(-c4ccc(F)cc4F)c3C3CCN(C(=O)OC(C)(C)C)CC3)CC2)c(C)c1	TRPML1 ag 58 (no result: KCNH2 3.1 inh, hERG WT inh)
O=C(Nc1ccc(N2CCN(C(=O)c3ccco3)CC2)c(Cl)c1)c1cc2ccccc2o1	KCNH2 3.1 inh -113
COc1ccc(N2CC(NC(=O)N3CCN(C(=O)c4ccco4)CC3)CC2=O)cc1OC (centres undefined)	none
CC(C)(C)n1ncc2c(=O)n(Cc3cc(Cl)ccc3Cl)cnc21	none (no result: KCNH2 3.1 inh, TRHR agonist, hERG WT inh, TRHR PAM)
COc1ccc(-c2nnc(SCC(=O)NC(=O)NCc3ccccc3)o2)cc1	KCNH2 3.1 inh -118
CCCCNC(=O)CN1C(=O)COc2ccc(S(=O)(=O)N3CCCC3)cc21	none (no result: KCNH2 3.1 inh, hERG WT inh)
COCCCN(C(=S)Nc1ccc(OC)cc1)C(C)c1ccncc1 (centres undefined)	none
N#Cc1cccc(NC(=O)CSc2ccc3c4c(cccc24)C(=O)c2ccccc2-3)c1	TRPML1 ag 80, KCNH2 3.1 inh -78, hERG WT inh -100
O=C(Nc1ccc(CN2CCOCC2)cc1)c1ccc(Br)cc1	none
O=S(=O)(Nc1ccccc1N1CCCCC1)c1ccc(Cl)s1	TRPML1 ag 97
CC(=O)c1c(C)[nH]c(C(=O)OCC(=O)NCc2cccs2)c1C	none
O=C(CSc1ncccn1)NC(=O)Nc1ccc2c(c1)OCCO2	none
CC[n+]1c(/C=C2\C=C(C)CC(C)(C)C2)sc2ccccc21	none
NC(=O)CSc1nnc(Cc2ccc3c(c2)OCO3)n1C1CCCCC1	KCNH2 3.1 inh -77
COc1cc(C(=O)n2nc(C)cc2C)ccc1O	TRHR PAM 38
Cc1cc(C)cc(Cn2cc(CN3CC(N4CCSCC4)CS3(=O)=O)nn2)c1 (centres undefined)	none (no result: KCNH2 3.1 inh, TRHR agonist, hERG WT inh, TRHR PAM, TRPML1 blocker)
CN(C)S(=O)(=O)c1ccc(C(=O)Nc2ccc3nc(N4CCOCC4)sc3c2)cc1	none (no result: TRHR agonist, TRHR PAM)
O=C(COc1ccc(Cl)cc1Cl)N/N=C/c1ccc(OC2OC(CO)C(O)C(O)C2O)cc1 (centres undefined)	KCNH2 3.1 inh -157, hERG WT inh -151
COc1ccc(N2C(=O)c3ccc(C(=O)OC(C)C)cc3C2=O)cc1	none
O=C(CN1CCN(Cc2ccccc2Cl)CC1)N=Nc1c(O)[nH]c2ccccc12	none
CCOC(=O)C1(Cc2cccc(OC)c2)CCN(Cc2ccc(C)s2)CC1	KCNH2 3.1 inh -76, hERG WT inh inconclusive
CCOC(=O)c1c(S(=O)(=O)NCC(=O)Nc2cccc(CC)c2)c(C)n(C)c1C	none (no result: KCNH2 3.1 inh, hERG WT inh)
CC(C)(C)n1ncc2c(=O)n(Cc3ccccc3Cl)cnc21	none (no result: KCNH2 3.1 inh, TRHR agonist, hERG WT inh, TRHR PAM)
Cc1cc(C)cc(Oc2nc3c(C)cccn3c(=O)c2/C=C(\C#N)c2nc3ccccc3s2)c1	TRHR PAM 54 (no result: KCNH2 3.1 inh, hERG WT inh)
CCOc1ccc(NCc2cccn2-c2nnc(N3CCC(C(=O)NCCCN4C(C)CCCC4C)CC3)s2)cc1 (centres undefined)	hERG WT inh -228
O=C(CCN1C(=O)C2CCCCC2C1=O)N1CCN(S(=O)(=O)c2cccc(F)c2)CC1 (centres undefined)	none

Compound activity: PubChem, National Center for Advancing Translational Sciences (NCATS)
